High-throughput results as filed in PubChem BioAssay.
PLAP activator = activates human placental alkaline phosphatase | activation fold at 20 µM | hit rate 1.2% among 96,000 | P05187 | purified PLAP enzyme, luminescent substrate read-out; active compounds read high; in the data active means activation fold above about 2
Target sequence (P05187 whole entry, looked up): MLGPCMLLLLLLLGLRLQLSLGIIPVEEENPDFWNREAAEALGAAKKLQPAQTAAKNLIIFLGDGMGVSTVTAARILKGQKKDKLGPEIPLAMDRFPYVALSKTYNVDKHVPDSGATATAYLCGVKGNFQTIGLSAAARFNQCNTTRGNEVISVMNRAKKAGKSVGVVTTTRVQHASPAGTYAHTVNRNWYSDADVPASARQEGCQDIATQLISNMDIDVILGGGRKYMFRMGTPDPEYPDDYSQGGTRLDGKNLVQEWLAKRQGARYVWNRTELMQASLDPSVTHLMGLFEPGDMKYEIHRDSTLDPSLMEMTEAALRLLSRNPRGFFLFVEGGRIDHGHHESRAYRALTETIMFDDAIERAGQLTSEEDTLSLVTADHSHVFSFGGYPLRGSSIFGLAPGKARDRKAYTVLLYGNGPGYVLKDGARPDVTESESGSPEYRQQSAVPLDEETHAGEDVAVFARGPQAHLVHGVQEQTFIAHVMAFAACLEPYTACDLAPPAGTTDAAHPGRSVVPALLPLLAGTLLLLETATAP
PostGolgi ctrl = growth of the yeast control strain, post-Golgi counter-screen; efflux-deficient yeast background strain, growth absorbance A615, 16 h; inhibition, % at 10 µM; hit rate 5% among 98,000
hDAT+cocaine = human DAT dopamine uptake with cocaine, either direction; B-score at 10 µM; AID 449768; Q01959; hit rate 1.3% among 110,000; LLC-PK1 hDAT cells, [14C]-dopamine uptake with cocaine IC80; actives deviate in either direction;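 active means Z score or B-score, a plate-position-corrected score, falls beyond the plate's 99.7% confidence bounds, in either direction; inactive means both scores lie inside the 99.7% bounds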
Cav32 inh = blocks human Cav3.2 T-type calcium channel | O95180 | hit rate 4% among 100,000 | Cav3.2-expressing cells, Fluo-4 calcium fluorescence FDSS; active compounds read low | AID 449739 | B-score at 10 µM;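 active means single-dose well whose peak fluorescence ratio is a statistical outlier from its plate by either plate-standardised score or position-corrected B-score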
PostGolgi yeast = growth inhibition of a yeast mutant, post-Golgi transport screen; hit rate 0.9% among 98,000; AID 739; post-Golgi transport phenotypic cell assay; inhibition, % at 10 µM;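 further: yeast cells grown in 1536-well plates; yeast grown about 18 h at 30C before absorbance read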
Each line names hits and unclear results; the compound was inactive in the other large screens. Rows were chosen to be rich in hits. Some 9.6% of all compounds tested hit in one or more screens of this group. Unless noted, no stated cut-off is given here; in the data, active means inhibition above about 30%; inactive means the rest.

O=C(NCc1ccccc1)c1ccc(Oc2ccc(C(=O)NCc3ccccc3)cc2)cc1	none
CC(=O)N1N=C(c2cccc([N+](=O)[O-])c2)OC1c1ccc(Cl)cc1Cl (stereo not given)	PostGolgi ctrl 34
Cc1cc(-n2ccc(=O)[nH]c2=O)nc(-c2ccccc2)n1	PostGolgi ctrl 31
COc1ccc(CNC2CC(=O)N(C)C2=O)cc1 (stereo not given)	PostGolgi ctrl 35
CCC(C)NC(=O)C1CCN(S(=O)(=O)N2CCCC2)CC1 (stereo not given)	PostGolgi ctrl 31.1
O=C(OCn1nnc2ccccc2c1=O)c1cc2ccccc2o1	none (no result: PLAP activator, PostGolgi ctrl, PostGolgi yeast)
OC(COc1ccc2cc(Br)ccc2c1)CN1CCCC1 (stereo not given)	none
O=c1[nH]c(SCc2ccccc2Cl)nc2c1CCCC2	none
CCOC(=O)N1CCC(NC(=O)c2cnc3n(c2=O)CCS3)CC1	none (no result: PLAP activator, PostGolgi ctrl, PostGolgi yeast)
COc1ccc(C(O)c2nccn2Cc2ccccc2)cc1 (stereo not given)	none
O=C(Cc1cc(=O)[nH]c(=O)[nH]1)N1CCC(Cc2ccccc2)CC1	none (no result: PLAP activator)
Cc1cccc(NC(=S)NNC(=O)c2csc3c2CCCC3)c1	Cav32 inh -3.48
CC(=O)c1ccc(N2CCC(c3cc(-c4ccc(Cl)cc4Cl)n[nH]3)CC2)c([N+](=O)[O-])c1	none
CC(C)(C)NC(=O)CSC(=Nc1cccc(F)c1)NC#N	none
COC(=O)C1=C[C@@H](C(=O)OC)[C@@H]2C3=C(C(=O)C2(C)C)[C@H](C)n2c(=O)n(-c4ccccc4)c(=O)n2[C@@H]3C1	none (no result: PLAP activator, PostGolgi ctrl, PostGolgi yeast)
CCn1nccc1C(=O)Nc1cc(Cl)ccc1Cl	none
FC(F)(F)c1cc(-c2ccccc2)nc(NCc2cccnc2)n1	PostGolgi ctrl 34
CCC1CCCCN1C(=O)CSc1nnc(-c2c[nH]c3ccccc23)o1 (stereo not given)	none
O=C(Cn1nc(Cc2cccnc2)c2ccccc2c1=O)N1CCN(c2ccccn2)CC1	Cav32 inh -3.3
O=C(Nc1nc(-c2ccc3c(c2)OCO3)cs1)C1COc2ccccc2O1 (stereo not given)	Cav32 inh -5.3
COc1cc(NC(=O)c2cccs2)c(C(=O)OCC(=O)NC(C)c2ccccc2)cc1OC (stereo not given)	PostGolgi ctrl 30.3
Fc1cccc(-c2cc3nc4c(c(N5CCC6(CC5)OCCO6)n3n2)CCCC4)c1	PostGolgi ctrl 81.1
Cc1noc(C)c1S(=O)(=O)N(CCc1ccccc1)Cc1ccccc1	Cav32 inh -4.69
Cc1ccc(-n2nnnc2SCc2nnc(-c3ccccc3Br)o2)cc1	PostGolgi ctrl 56
COc1ccc(CCNC(=O)CCCn2c(SCC#N)nc3ccccc3c2=O)cc1OC	none
N=C1C(c2ccccc2)=C(O)CN1c1ccc2c(c1)OCO2	none (no result: Cav32 inh)
CCCCCCCCCCn1c2c(c(=N)c3c1CCC3)CCC2	PostGolgi ctrl 97, Cav32 inh -7
O=C(OCn1ncc(Cl)c(Cl)c1=O)c1ccc(F)cc1	PostGolgi yeast 32.6
COc1ccc(-c2nnc(CSc3nc4ccccc4c(=O)n3C)o2)cc1OC	PostGolgi yeast 32
N#Cc1ccccc1/C=N/Nc1nc(-c2ccccc2)c2cc(Br)ccc2n1	none
O=C1C=C(c2ccccc2)OC2(CCCC2)O1	none
COc1ccc(CNS(=O)(=O)c2ccc(C3CNC(=O)C3)cc2)cc1 (stereo not given)	none
CN(C)c1cccc(C(=O)n2cc(C(=O)c3cc(F)ccc3O)cn2)c1	Cav32 inh -3.93
c1csc(Cn2c(-c3cccs3)nc3ccccc32)c1	none
Nc1ncnc2nc(SCCc3ccccc3)[nH]c12	PLAP activator 2 (no result: PostGolgi ctrl, PostGolgi yeast)
COc1ccc(CCNC(=O)C2CCN(Cc3nc(-c4ccccc4F)oc3C)CC2)cc1OC	none
CCOC(=O)Cn1c(S(=O)(=O)Cc2ccccc2)nc2ccccc21	none
Cn1c(NCC(O)CO)nc2c1c(=O)n(Cc1ccc(Cl)c(Cl)c1)c(=O)n2C (stereo not given)	none
Nc1c(C(=O)c2ccc(Br)s2)oc2ccccc12	PostGolgi ctrl 36.6 (no result: hDAT+cocaine)
Cc1ccc(C(=O)c2coc3ccc(O)c(Cl)c23)cc1	Cav32 inh -5.2
Cc1sc2nc(SCC(=O)N(C)C)[nH]c(=O)c2c1C	none
COc1ccc(CNC(=O)C(C#N)c2nc3ccccc3nc2N2CCCC2)cc1 (stereo not given)	Cav32 inh -7.3
COC(=O)c1sccc1NC(=O)c1csc(C)c1	none
CCCCCCn1c(COc2ccccc2F)nnc1SCC(=O)N1c2ccccc2NC(=O)C1(C)C	Cav32 inh -5.92
COc1cc(/C=N/NC(=O)c2cnn3c(C)cc(-c4ccccc4)nc23)ccc1O	PostGolgi ctrl 34
CCCc1cc(-c2n[nH]c(=S)n2C(C)c2ccccc2)cs1 (stereo not given)	PostGolgi ctrl 41.7, Cav32 inh -4.61
Fc1ccc(-c2nnc(-n3nnc4ccccc43)c3ccccc23)cc1	none (no result: PLAP activator, PostGolgi ctrl, PostGolgi yeast)
O=C(NCC1CCCO1)c1ccc(S(=O)(=O)N2CCC(c3nc4ccc(Cl)cc4[nH]3)CC2)cc1 (stereo not given)	none (no result: PLAP activator, PostGolgi ctrl, PostGolgi yeast)
CC(C(=O)Nc1ccc(S(=O)(=O)N2CCOCC2)cc1)N(c1ccccc1)S(C)(=O)=O (stereo not given)	none
CCN(c1nc(N)c(C(=O)N=C(N)N)nc1Cl)C(C)C	none (no result: PLAP activator, PostGolgi ctrl, Cav32 inh, PostGolgi yeast)
COc1ccc(C(=O)Nc2cccc(-c3nnc(-c4ccco4)o3)c2)cc1	PostGolgi ctrl 30.8
CC1=C(C(=O)Nc2ccc([N+](=O)[O-])cc2)C(c2cccc(C(F)(F)F)c2)NC(=S)N1c1ccccc1 (stereo not given)	Cav32 inh -6.68
C(=N\n1cnnc1)/c1cn(Cc2ccccc2)c2ccccc12	none
O=[N+]([O-])c1cccc(C(=Nc2ccc(Cl)cc2)NO)c1	none
CCCCn1cnc2c(cnn2-c2ccc(Cl)cc2)c1=O	none (no result: PLAP activator)
CCOC(=O)CSc1ncc(OC)c(Sc2ccc(OC)cc2)n1	Cav32 inh -6.6
CCOc1ccc(N2C(=O)CC(/C=C3/N(C)c4ccccc4C3(C)C)C2=O)cc1 (stereo not given)	none (no result: hDAT+cocaine, Cav32 inh)
NC1=NC2(CCCCC2)N=C(Nc2ccc(F)cc2F)N1	none
CCOc1cc(C(=O)N2CCOCC2)ccc1OCc1ccccc1	none
COc1ccccc1N1CCN(C(=O)CSc2ccccc2)CC1	none
CC(=O)C1=C(C)NC(SCC(=O)c2cc(Cl)ccc2Cl)=C(C#N)C1c1ccco1 (stereo not given)	Cav32 inh -3.7 (no result: PostGolgi ctrl, PostGolgi yeast)
O=C(CCc1c[nH]c2ccccc12)NC1CC1	none
CCCCn1c(CCC)nc([N+](=O)[O-])c1Sc1ccc(Cl)cn1	Cav32 inh -9.04 (no result: PLAP activator, PostGolgi ctrl, PostGolgi yeast)
N#CCC(CNc1ncc(C(F)(F)F)cc1Cl)OC(=O)c1c(F)cccc1F (stereo not given)	Cav32 inh -3.7 (no result: PLAP activator, PostGolgi ctrl, PostGolgi yeast)
COC(=O)C(Cc1ccccc1)NS(=O)(=O)c1ccc(F)cc1Br (stereo not given)	none (no result: PLAP activator, PostGolgi ctrl, PostGolgi yeast)
COc1cc(-c2nn3c(-c4ccccc4)nnc3s2)cc(OC)c1OC	PostGolgi ctrl 33.2, hDAT+cocaine 2.72
CC1CCN(CCNC(=O)C2CCCN(S(=O)(=O)c3cccc4nonc34)C2)CC1 (stereo not given)	none (no result: Cav32 inh)
COc1ccc(-c2nc(SCC(=O)Nc3cc(C)on3)n[nH]2)cc1	PLAP activator 2.1
COc1ccc(S(=O)(=O)n2nc(OC(=O)c3c(-c4ccccc4Cl)noc3C)cc2N)cc1	Cav32 inh -5.4
N#C/C(=C(/O)C(Cl)c1ccccc1)c1nc2ccccc2s1 (stereo not given)	Cav32 inh -5.3
COc1cccc(-c2csc(N3CCN(C(=O)C4CCCCC4)CC3)n2)c1	PostGolgi ctrl 38 (no result: hDAT+cocaine, Cav32 inh)
